Compounds without any hit were thinned out: in the full panel of roughly 83,000, 20% have a hit.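 How to read the values: 0–100, growth inhibition (40 = 60% inhibited); 0, no net growth; -100 to 0, cell death (-40 = 40% of starting cells died; -100 = all dead).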 Activity calls are given as the source filed them. How the source made its calls: active means growth percent below 10; inactive means the rest.
Tests used:
Test in all cases: NCI-60 one-dose screen, 48 h (100 = growth as untreated, 0 = no growth, -100 = all killed)
[1] = tested on: SR leukemia; conditions: 10 µM unless noted
[2] = tested on: RPMI-8226 leukemia; conditions: 10 µM unless noted
[3] = tested on: OVCAR-8 ovarian; conditions: 10 µM unless noted
[4] = tested on: OVCAR-5 ovarian; conditions: 10 µM unless noted
[5] = tested on: OVCAR-4 ovarian; conditions: 10 µM unless noted
[6] = tested on: SK-OV-3 ovarian; conditions: 10 µM unless noted
[7] = tested on: IGROV1 ovarian; conditions: 10 µM unless noted
[8] = tested on: OVCAR-3 ovarian; conditions: 10 µM unless noted
[9] = tested on: NCI/ADR-RES ovarian; conditions: 10 µM unless noted
[10] = tested on: T-47D breast; conditions: 10 µM unless noted
[11] = tested on: BT-549 breast; conditions: 10 µM unless noted
[12] = tested on: MDA-MB-435 melanoma; conditions: 10 µM unless noted
[13] = tested on: SW-620 colon; conditions: 10 µM unless noted
[14] = tested on: MCF7 breast; conditions: 10 µM unless noted
[15] = tested on: HCT-116 colon; conditions: 10 µM unless noted
[16] = tested on: HCC-2998 colon; conditions: 10 µM
[17] = tested on: KM12 colon; conditions: 10 µM unless noted

Measured: growth

CNC(=O)c1ccc(Nc2ncc(C(F)(F)F)c(NCc3nccnc3N(C)S(C)(=O)=O)n2)cc1
inactive: [9] 29.8%
active: [1] -21.3% | [2] -26.7% | [3] -0.118% | [4] 0.954% | [5] 1.68% | [6] -21.1% | [7] 3.11% | [8] 9.41% | [10] -12.4% | [11] -5.77% | [12] 8.89% | [13] -4.11% | [14] 2.04% | [15] 1.19% | [16] 8.5% | [17] 1.91%

C=CCN(/C=C1/C(=O)O[C@H](COC)[C@@]2(C)C1=C(O)C(=O)C1=C2[C@H](OC(C)=O)C[C@]2(C)C(=O)CC[C@@H]12)CC=C
inactive: [2] 35.2% | [3] 29.4% | [4] 20.5% | [5] 30.6% | [8] 21% | [9] 35.4% | [12] 21.4% | [13] 39.8% | [14] 11.8% | [15] 14.6% | [17] 22.4%
active: [1] 0.113% | [6] -19.6% | [7] -1.93% | [10] -10.6% | [11] -7.68% | [16] -20.4%

NC(=O)Nc1cc(-c2cccc(F)c2)sc1C(=O)N[C@H]1CCCNC1
active: [1] -6.47% | [2] 6.16% | [3] -15.2% | [4] 2.28% | [6] -46.4% | [7] -50.5% | [8] -1.15% | [11] -60.9% | [12] -25.8% | [13] -7.1% | [15] -9.03% | [16] -34.6% | [17] 1.83%
inactive: [5] 25.5% | [9] 10% | [10] 15.1% | [14] 14.3%

Cn1cnc2c(F)c(Nc3ccc(Br)cc3Cl)c(C(=O)NOCCO)cc21
active: [4] 7.92% | [16] -10.2%
inactive: [1] 75% | [2] 69.9% | [3] 66.4% | [5] 65.5% | [6] 51.5% | [7] 25.3% | [8] 106% | [9] 68.6% | [10] 70% | [11] 78.5% | [12] 33.3% | [13] 24.2% | [14] 96% | [15] 17.6% | [17] 28.6%

CN1CCN(c2ccc(OC(F)(F)F)c(Nc3ncc4c(n3)-c3c(c(C(N)=O)nn3CCO)CC4)c2)CC1
active: [1] 4.81% | [3] 9.62% | [6] -3.27% | [12] -50.5% | [13] 9.76% | [15] 9.89% | [17] 9.34%
inactive: [2] 32.7% | [4] 19.9% | [5] 71.5% | [7] 25.1% | [8] 41% | [9] 12.9% | [10] 43.9% | [11] 27.8% | [14] 22.1% | [16] 17%

N#CCNC(=O)c1ccc(-c2ccnc(Nc3ccc(N4CCOCC4)cc3)n2)cc1
active: [1] 6.43% | [15] -4.58%
inactive: [2] 27.3% | [3] 24.1% | [4] 29% | [5] 65.8% | [6] 28.7% | [7] 10.7% | [8] 31.9% | [9] 62.7% | [10] 63.5% | [11] 10.8% | [12] 42.5% | [13] 24% | [14] 15.6% | [16] 30.8% | [17] 16.9%

CCOc1cc2ncc(C#N)c(Nc3ccc(F)c(Cl)c3)c2cc1NC(=O)/C=C/CN(C)C
active: [1] -14% | [2] -34.6% | [3] -7.83% | [4] -3.14% | [5] -61.9% | [6] -5.87% | [7] -32.1% | [8] -82.7% | [9] 6.54% | [10] -41.1% | [11] -35.8% | [12] -87.2% | [13] -53.8% | [14] -41.7% | [15] -79.7% | [16] -49.2% | [17] -83.8%

O=C1C=CC2(NN=C(c3ccccc3)N2c2cccc(Cl)c2)c2cccc(O)c21 (configuration not stated)
inactive: [1] 49.9% | [2] 57.4% | [3] 63.1% | [4] 52.8% | [5] 59.3% | [6] 92.5% | [7] 70.4% | [8] 36.6% | [9] 56% | [10] 101% | [11] 61.7% | [13] 82% | [14] 62.5% | [15] 54.8% | [16] 90.8% | [17] 64.9%
active: [12] -91.9%

Nc1ncnc2c1ccn2-c1cccc(NC(=O)c2ccc(N3CCOCC3)c(C(F)(F)F)c2)c1
active: [2] 4.92%
inactive: [1] 51.8% | [3] 24.8% | [4] 72.9% | [5] 104% | [6] 77.3% | [7] 40.5% | [8] 43.2% | [9] 26.2% | [10] 32.2% | [11] 57.5% | [12] 53.7% | [13] 66.5% | [14] 67.1% | [15] 24.9% | [16] 62.6% | [17] 31%

FC(F)(F)c1ccc(CNc2ccc(Cc3c[nH]c4ncc(Cl)cc34)cn2)cn1
inactive: [1] 11.1% | [2] 26.3% | [3] 14.3% | [4] 30.5% | [5] 30% | [6] 16% | [7] 41% | [8] 41.6% | [9] 12.6% | [11] 26.3% | [13] 19% | [14] 13.6% | [15] 15.4% | [16] 18.1%
active: [10] -1.92% | [12] 6.37% | [17] 7.06%

C/C(=C(/c1ccc(Cl)cc1)c1ccc(OCCN2CCCCC2)cc1)c1ccccc1
inactive: [1] 11.2% | [2] 69.6% | [3] 78.8% | [4] 81.6% | [5] 77.1% | [6] 86% | [7] 68.5% | [8] 98.6% | [9] 89.8% | [10] 46.7% | [11] 81.3% | [12] 90.9% | [13] 60.1% | [14] 43.6% | [15] 54.2% | [16] 98% | [17] 29.9%

S=C(NCc1ccc2c(c1)OCO2)N1CCN(c2ncnc3c2oc2ccccc23)CC1
active: [10] 1.12%
inactive: [1] 14.8% | [2] 21.3% | [3] 24.8% | [4] 62.1% | [5] 14.1% | [6] 35.6% | [7] 33.4% | [8] 30.9% | [9] 28.3% | [11] 32.3% | [12] 19.3% | [13] 40.9% | [14] 18.7% | [15] 34.3% | [16] 57.4% | [17] 45.2%

COC(=O)Nc1nc2ccc(C(=O)c3ccc(N(C)C4COC4)cc3)cc2[nH]1
inactive: [1] 14.4% | [2] 22.5% | [3] 11% | [4] 52.4% | [5] 57.2% | [7] 28.5% | [8] 31.9% | [9] 12% | [10] 57.5% | [13] 28.5% | [14] 16.3% | [16] 11% | [17] 15.7%
active: [6] 6.93% | [11] 9.02% | [12] -25.5% | [15] 7.08%

Cc1ccc(C(=O)Nc2ccc(CN3CCN(C)CC3)c(C(F)(F)F)c2)cc1C#Cc1cnc2cccnn12
active: [1] -28.2% | [2] -45.5% | [3] -95.8% | [4] -81.9% | [5] -76.2% | [6] -94% | [7] -65.5% | [8] -95.9% | [9] -49.1% | [10] -70.9% | [11] -97.7% | [12] -98.2% | [13] -87.6% | [14] -74.1% | [15] -85.3% | [16] -91.8% | [17] -91.3%

COc1cc2nccc(Oc3ccc(NC(=O)Nc4cc(C)on4)c(Cl)c3)c2cc1OC
active: [1] 4.19% | [6] -17.3% | [7] 0.0648% | [10] -1.14% | [15] -4.79%
inactive: [2] 21% | [3] 15.3% | [4] 20.2% | [5] 31.1% | [8] 35.1% | [9] 10.2% | [11] 19.6% | [12] 14.8% | [13] 10.7% | [14] 22.8% | [16] 56.6% | [17] 11.4%

CC1=CC2c3oc(-c4ccccc4)c(C(=O)c4ccccc4)c3CNC2C=C1 (configuration not stated)
inactive: [1] 89.6% | [2] 105% | [3] 83.6% | [4] 88.8% | [5] 117% | [6] 83.3% | [7] 102% | [8] 106% | [9] 94.6% | [10] 91.3% | [11] 103% | [12] 107% | [13] 97.1% | [14] 84.2% | [15] 92.2% | [16] 102% | [17] 101%
